From PubChem
The full list was thinned out, with hits kept by preference.
Pf Dd2 growth – qHTS Primary assay for Inhibitors of Plasmodium falciparum Dd2 growth in vitro; P. falciparum Dd2 growth, SYBR Green, 72 h; Potency, µM (highest dose often 28.9 µM), usual class: inhibitors; 120,000 tested, 4.3% active; AID 1347417, 2020; active = well fitted inhibition curve with a large enough effect; note: nearly all actives have a fitted effect of over 65% in size
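Infected erythrocytes (Dd2, 0.3% parasitemia, 2.5% hematocrit final) are added to compound in RPMI-1640/Albumax II medium, grown 72 h at 37C in low oxygen, then lysed with saponin/Triton-X containing SYBR Green and read by fluorescence.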
Hits are given with their value; . = inactive; [ ] = another dose, or the depositor's remark.

SMILES | Pf Dd2 growth
Cc1ccc(C)c(N2CCN(C(=O)c3cc(C)nc4c3c(C)nn4-c3ccccc3)CC2)c1 | 8.9µM
COc1cccc(NCc2nc3c(n2Cc2ccccc2)C(=O)N(CC2CC2)CCN3)c1 | .
CCc1ccccc1NC(=O)N1CCC(Oc2ncccc2NC)C1 (configuration not stated) | .
C=Cc1ccc(CSc2nnc(C)n3c2cc2occc23)cc1 | .
Cn1ncc(N2CCC(CNC(=O)c3ccn(C(C)(C)C)c3)C2)cc1=O (configuration not stated) | .
COc1ccc(CN(Cc2ccco2)c2cnc(S(C)(=O)=O)nc2C(=O)Nc2ccc(C)c(Cl)c2)cc1 | 10µM
CCN(CCNc1ncncn1)c1cccc(C)c1 | .
Cn1c(SCC(=O)Nc2ccc(F)cc2)nc2c([nH]c3ccccc32)c1=O | .
O=C(c1ccc(F)cc1)N1CCC2(COc3ccncc3[S+](=O)([O-])N2)C1 (configuration not stated) | .
CC(C)c1nc2c(c(-c3ccc(O)cc3)n1)CN([S+](=O)([O-])c1cccs1)CC2 | .
O=C(CC1CCOCC1)Nc1ccccc1 | .
CN(C)S(=O)(=O)c1ccc(C(=O)NCCSc2c(-c3ccc(Cl)cc3)[nH]c3ccccc23)cc1 | 8.91µM
COCCN1CC(CNC(=O)c2cc(Cl)c(C)c(Cl)c2)CC1=O (configuration not stated) | .
CCN1CCN(C(c2ccc(OC)cc2)c2c(O)cc(C)n(CCOC)c2=O)CC1 (configuration not stated) | .
COC(=O)[C@@H]1Cc2c([nH]c3ccccc23)[C@H]2C[C@@H](NCc3cccs3)C[C@@H](c3ccccc3F)N21 | .
Cc1ccc(C(=O)N2CCC([C@@H]3CNC[C@H]3CO)CC2)cc1C | .
CCOc1ccc2c(n1)CCN(C(=O)C1(c3ccccc3)CC1)C2 | 10µM
Cc1ccc(C(=O)c2oc3ccccc3c2NC(=O)COc2ccc(Cl)c(C)c2)cc1 | .
CCCCC(=O)N(C)CC1CCOC1 (configuration not stated) | .[5.79 µM]
O=C(Nc1ccccc1F)C(Cc1ccccc1)n1cccc1 (configuration not stated) | .
O=C1NCCOCCN(C(=O)NC2CCCCC2)[C@@H]2CCCC[C@H]12 | .
Cc1cnc(C(=O)N2C[C@@H](Oc3ccccc3)C[C@H]2C(=O)N2CCCC2)cn1 | .
O=C(NCCN1CCN(c2ccccc2F)CC1)C1COc2ccccc2C1 (configuration not stated) | .
COc1ccc(O[C@H]2COCCN(C(=O)c3cccnc3)C2)cc1 | .
CCOC(=O)C[C@@H]1C[C@@H](C(C)C)[C@H](CNS(=O)(=O)c2ccccc2)C=C1C | .
SMILES | Pf Dd2 growth
c1cc(CN2CCC(Oc3nccnc3N3CCOCC3)C2)ccn1 (configuration not stated) | .
COC(=O)C1=C(C)N(Cc2cccc(Cl)c2)C(=O)CC1c1ccccc1Cl (configuration not stated) | .
Cc1cccn2c(CNC(=O)CCc3cc4n(n3)CCCNC4)cnc12 | .
N#Cc1cccc(NC(=S)O[C@@H]2CO[C@H]3[C@@H]2OC[C@@H]3n2nnnc2SCc2ccco2)c1 | .
Cc1ccc(Cn2cc(-c3ccncc3)cc2C(=O)O)cc1 | .
COc1ccc(Cl)cc1CN(C)c1cc(C2CC(N)C2)ncn1 (configuration not stated) | 10µM
Cc1ccc(-c2cc(N3CCCN(C(=O)c4ccco4)CC3)n[nH]2)cc1C | .
CN(Cc1csc(-c2ccccc2)n1)C(=O)c1ccc(-n2cnnn2)cc1 | .
O=C(c1ccc(=O)[nH]c1)N1C[C@@H](CN2CCCC2)[C@@H](CO)C1 | .
COc1ccccc1N1CCN(C(=O)CSc2nc(C)cc(=O)[nH]2)CC1 | .
O=C(Cn1c(=O)n(CC2CCC(C(=O)NCCc3ccccc3)CC2)c(=O)c2ccccc21)Nc1ccccc1 (configuration not stated) | .
CC(C)(C)n1nnnc1C1CC2(CCOCC2)C(=O)N1Cc1ccc(F)cc1Cl (configuration not stated) | .
CN[C@@H](C)C(=O)N[C@@]1(C)OC[C@@H]2CC[C@H](C(=O)Nc3ccc(F)c(OC)c3)N2C1=O | .
COc1cc2c(C(=O)N3CCN(c4cccc(C(F)(F)F)c4)CC3)cn(CC(C)C)c(=O)c2cc1OC | 8.9µM
O=C(c1ccc(Cl)cc1)N1CCC2(Cc3ccccc3CNC2=O)C1 (configuration not stated) | .
Oc1ccc(-c2nc(C3CC3)nc3c2CCN(Cc2ccc(F)cc2)CC3)cc1 | 3.98µM
Cc1ccc(NC(=O)Nc2csc3c2CCCC3)c(C)c1 | .[5.79 µM]
COC(=O)c1c(-c2ccc(Cl)cc2)noc1N1CCN(c2ccccc2F)CC1 | .
CN1c2cc(C(N)=O)ccc2C(=O)N2CCCCCC21 (configuration not stated) | .
Cc1ccc(Cl)cc1N1CCN(C(=O)c2cnn(C)c2C2CCN(C(=O)OC(C)(C)C)CC2)CC1 | 4µM
Cc1cccc(-c2noc([C@@H]3C[C@@H](O)CN3Cc3ncc[nH]3)n2)c1 | .
COc1cccc(NC(=O)C2CCCN(c3ncnc4onc(C)c34)C2)c1 (configuration not stated) | .
O=C(Nc1ccccc1)N1CC(n2cc(C(=O)N3CCOCC3)nn2)C1 | .
CCC(=O)N1CCCC1c1nc(CCOCC2CCOCC2)no1 (configuration not stated) | .
CCOc1cc(=O)n2c(c1C(=O)Nc1ccccc1)CCCC2 | .
SMILES | Pf Dd2 growth
OC(CNc1nccc(-c2cccnc2)n1)COc1ccc(Cl)cc1 (configuration not stated) | 14µM
CCCCCC(=O)N1CCC(O)(c2csc(CN3CCN(C)CC3)n2)CC1 | .
COc1ccc(CN2CC3(CCN(C(=O)Cc4cccc(OC)c4)CC3)C2=O)cc1 | .
O=C(Cn1cc(C(=O)c2ccco2)c2ccccc21)Nc1ccccc1Cl | .
Cc1ccccc1-c1cc(-c2c(C)noc2C)c2cncn2c1 | 3.16µM
COC[C@@H]1CN(C(=O)c2cc(C3CC3)[nH]n2)C[C@H]1c1nc(C2CC2)no1 | .
CCCCOc1ccc(C(=O)N2CCN(CCc3ccccn3)CC2)cc1 | .
CC1=C[C@@H](CNCc2ccccn2)[C@H](C(C)C)C[C@H]1Cc1nnc(-c2ccccc2F)o1 | 3.16µM
COc1ccc(Nc2cnc3ccc(-c4ccccc4OC)nn23)cc1OC | .
Cn1c(=O)[nH]cc(CC(=O)N2CCC3(CC(=O)NC3=O)C2)c1=O (configuration not stated) | .
CSc1ccc(CCNC(=O)c2ccc(-n3c(C)cc4c3CCC(C)C4)cc2)cc1 (configuration not stated) | .[5.79 µM]
Cc1nc(-c2ccccc2)n(CC(=O)Nc2ccc(F)c(Cl)c2)c(=O)c1CCO | 8.9µM
COCC(=O)N[C@H]1C[C@@H](Cc2cc(CN(C)Cc3ccccc3)on2)C1(C)C | 8.91µM
COc1ccc2cc(CN3CCC(OC)CC3)c(-c3cccc(C)c3)nc2c1 | 10µM
FC(F)(F)c1ccc(N2C3CCC2CN(Cc2cccc(Cl)c2)C3)cc1 | .
COc1ccc(NC(=O)CSC2=Nc3ccccc3C3=NC(CCC(=O)NC4CCCCC4)C(=O)N23)cc1 (configuration not stated) | .
CN(C)C[C@H]1O[C@H](Cc2cc(CN3CCOCC3)on2)CC[C@@H]1O | .
CN(C(=O)[C@@H]1C[C@@H](c2ccc(F)cc2)N([S+](=O)([O-])c2ccccc2)C1)c1cccnc1 | .
